The results in this text go back to the supplement of paper PMC12067926.

The test relates to Microbacterium 1 (Microbacterium arborescens). As to the kind of experiment: relative growth (AUC of 72 h growth curve relative to DMSO control, dAUC) (ratio); higher = more growth (less inhibition), active = hit call of the paper. As to conditions: 20 µM;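 active = growth AUC significantly below the DMSO wells by Dunnett test; inactive = the rest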. In a few lines: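 Cultures grown to carrying capacity in Luria–Bertani medium, drawn from Icelandic stream sediment and Silwood Park soil isolates and whole sediment communities, were diluted 1:100 into 96-well plates with each chemical at 20 µM (1% DMSO) and read at A600 hourly for 72 h. The spline-integrated area under the growth curve, divided by the mean of the DMSO controls, is reported as relative growth (dAUC). Values are means of three biological replicates.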
As for `Nc1c([N+](=O)[O-])ccc(Oc2ccccc2)c1Cl`, the relative growth is 1.03 (inactive).
`COCC(=O)N(c1c(C)cccc1C)[C@H](C)C(=O)OC`: the relative growth is 1.03 (inactive).
With `O=C(Nc1ccc(F)cc1F)c1cccnc1Oc1cccc(C(F)(F)F)c1` the figure was 0.997 (inactive); with `N#Cc1sc2c(=O)c3ccccc3c(=O)c=2sc1C#N`, 0.965 (inactive); with `CC(C)OC(=O)Nc1cccc(Cl)c1`, 1.04 (inactive).
As for `N#C/N=C1\SCCN1Cc1ccc(Cl)nc1`, the figure is 1.03 (inactive); as for `CC(Oc1ccc(Oc2ncc(C(F)(F)F)cc2Cl)cc1)C(=O)O` (stereo not drawn), 0.984 (inactive).
As for `Oc1ccccc1-c1ccccc1`, the figure is 1.04 (inactive); as for `C#CCOc1ccc(CCNC(=O)C(OCC#C)c2ccc(Cl)cc2)cc1OC` (stereo not drawn), 1.02 (inactive); as for `O=[N+]([O-])c1cc(C(F)(F)F)c(Cl)c([N+](=O)[O-])c1Nc1ncc(C(F)(F)F)cc1Cl`, 0.928 (inactive).
For the compound `CC(C)CC(C)c1sccc1NC(=O)c1cn(C)nc1C(F)(F)F` (stereo not drawn), the relative growth was 0.937 (inactive).
With `O=C1C=C(N(Cc2ccc(Cl)nc2)CC(F)F)CO1` the figure was 1.04 (inactive).
As for `O=C(Nc1ccccc1-c1ccc(Cl)cc1)c1cccnc1Cl`, the figure is 1.01 (inactive); as for `CC(C)N1C(=O)c2ccccc2NS1(=O)=O`, 0.977 (inactive).
As for `CCC(=O)Nc1ccc(Cl)c(Cl)c1`, the relative growth was 1.02 (inactive).
As for `ClC1C(Cl)C(Cl)C(Cl)C(Cl)C1Cl` (stereo not drawn), the figure is 1.01 (inactive); as for `CN/C(=N\[N+](=O)[O-])NCc1cnc(Cl)s1`, 0.983 (inactive).
As for `CCc1cnc(C2=NC(C)(C(C)C)C(=O)N2)c(C(=O)O)c1` (stereo not drawn), the figure is 1.04 (inactive).
